Results as given in the supplement of paper PMC7156485.

Key:
Details in all cases: concentration: 10 µM; 24 h
HCC1569 [1] = experiment: cell number relative to DMSO (% of DMSO); higher = more cells (less growth inhibition / toxicity)
How it was run: (§1)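 Treatment: HCC1569 and TDF cells, 800 per well in 384-well plates with RPMI and 10% FBS, were given compounds at 10 µM for 24 h at 37 °C, in triplicate. Readout: after 3.7% formaldehyde fixation, cells were stained with a rabbit anti-H1.0 antibody, an AlexaFluor 647 secondary and DAPI. Reported values are H1.0 nuclear intensity or cell number as percent of the plate control, taken as the median of replicates, with positional smoothing for HCC1569.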

TDF [2] = experiment: as above
How it was run: as §1

TDF [3] = experiment: H1.0 immunofluorescence intensity relative to DMSO (% of DMSO); higher = stronger H1.0 induction, active = 120 or more
How it was run: as §1

HCC1569 [4] = experiment: H1.0 immunofluorescence intensity relative to DMSO (% of DMSO); higher = stronger H1.0 induction, active = 140 or more
How it was run: as §1
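Throughout, for H1.0 immunofluorescence intensity relative to DMSO: TDF is a line of transformed human dermal fibroblasts of mesenchymal origin.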
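Throughout, for cell number relative to DMSO: TDF denotes transformed human dermal fibroblasts of mesenchymal origin.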

SMILES | cell number (HCC1569 [1]) | cell number (TDF [2]) | H1.0 immunofluorescence intensity (TDF [3]) | H1.0 immunofluorescence intensity (HCC1569 [4])
CC1OC(OCC2OC(Oc3cc(O)c4c(c3)OC(c3ccc(O)c(O)c3)CC4=O)C(O)C(O)C2O)C(O)C(O)C1O (stereo not given) [Eriocitrin] | 101 | 119 | 89 (inactive) | 84 (inactive)
CCCCCC=CCC=CCCCCCCCCC(=O)O [10(Z),13(Z)-Nonadecadienoic acid] | 98.3 | 96.2 | 109 (inactive) | 103 (inactive)
CCC12CCCN3CCc4c(n(c5ccccc45)C(O)(C(=O)OC)C1)C32 (stereo not given) [Vincamine] | 101 | 95.8 | 102 (inactive) | 86.2 (inactive)
CN(C)CCC=C1c2ccccc2C=Cc2ccccc21.Cl [Cyclobenzaprine hydrochloride] | 99.3 | 103 | 109 (inactive) | 110 (inactive)
COc1ccc(CN(CCN(C)C)c2ccccn2)cc1.O=C(O)C=CC(=O)O [Pyrilamine maleate] | 103 | 104 | 99.6 (inactive) | 100 (inactive)
CN(C)CC(C)(C)CNc1nn2c(-c3ccccc3)nnc2cc1C1CCC1 | 101 | 103 | 99.9 (inactive) | 92.2 (inactive)
Nc1ccn(C2OC(CO)C(O)C2(F)F)c(=O)n1 (stereo not given) [Gemcitabine] | 74.8 | 42.4 | 122 (active) | 96.6 (inactive)
Nc1ccc(S(=O)(=O)Nc2ncccn2)cc1 [Sulfadiazine] | 101 | 108 | 95.6 (inactive) | 96.7 (inactive)
CCCC(=O)NCCc1c2n(c3ccc(OC)cc13)CCCc1ccccc1-2 | 96.8 | 109 | 84.7 (inactive) | 100 (inactive)
O=Cc1c2[nH]c3ccccc3c2cc2[nH]c3ccccc3c12 [6-Formylindolo [3,2-B] carbazole] | 101 | 99 | 91.4 (inactive) | 100 (inactive)
CCCCCCCCC=CCCCCCCCCCC(=O)O [11(Z)-Eicosenoic acid] | 105 | 105 | 98.9 (inactive) | 101 (inactive)
COc1ccc(OC)c2c(=S)c3ccccc3[nH]c12 | 105 | 92 | 106 (inactive) | 111 (inactive)
O=C(O)[C@@H]1C[C@H](C(=O)O)N1 [cis-Azetidine-2,4-dicarboxylic acid] | 103 | 101 | 105 (inactive) | 109 (inactive)
CCN1C(=CC(C)=O)Sc2ccc(OC)cc21 [Cdc2-Like Kinase Inhibitor, TG003] | 97.3 | 112 | 89.5 (inactive) | 119 (inactive)
O=C(O)c1cc(=O)c2ccc(Cl)cc2[nH]1 [7-Chlorokynurenic acid] | 96.9 | 105 | 92 (inactive) | 91 (inactive)
CC1=C(C(=O)Nc2cc3cn[nH]c3cc2F)C(c2ccc(C(F)(F)F)cc2)CC(=O)N1 (stereo not given) | 113 | 98.5 | 87.8 (inactive) | 107 (inactive)
O=S(=O)(NCc1ccccn1)c1ccc(Br)c2ccccc12 [4-bromo-N-(2-pyridinylmethyl)-1-naphthalenesulfonamide] | 99.1 | 99.2 | 96.2 (inactive) | 107 (inactive)
CC#CC(=O)Nc1cc2c(Nc3ccc(F)c(Cl)c3)ncnc2cn1 [EGFR/ErbB-2/ErbB-4 Inhibitor] | 87.1 | 78.2 | 104 (inactive) | 113 (inactive)
CC(C)(C)n1nc(-c2ccc(Cl)cc2)c2c(N)ncnc21 | 67.2 | 107 | 99.8 (inactive) | 182 (active)
Clc1ccc(COC(Cn2ccnc2)c2ccc(Cl)cc2Cl)c(Cl)c1 (stereo not given) [Miconazole] | 96.8 | 110 | 101 (inactive) | 114 (inactive)
CCCCCCCCCCC(=O)O [Undecanoic acid] | 104 | 100 | 113 (inactive) | 103 (inactive)
Cn1c(-c2ccc3c(c2)OCO3)cc(=O)c2ccccc21 [Graveoline] | 103 | 99.8 | 101 (inactive) | 96.9 (inactive)
CC(CN1c2ccccc2Sc2ccccc21)N(C)C.Cl (stereo not given) | 105 | 105 | 110 (inactive) | 112 (inactive)
O=C1NC(=O)C(c2cn(CCCn3ccnc3)c3ccccc23)=C1Nc1ccccc1 [PKCb Inhibitor] | 100 | 113 | 87.7 (inactive) | 104 (inactive)
C=CCSC[C@H](N)C(=O)O [(2R)-3-(allylsulfanyl)-2-aminopropanoic acid] | 103 | 95.1 | 88.7 (inactive) | 90.1 (inactive)

SMILES | cell number (HCC1569 [1]) | cell number (TDF [2]) | H1.0 immunofluorescence intensity (TDF [3]) | H1.0 immunofluorescence intensity (HCC1569 [4])
O=C1c2c(O)cc(O)cc2OC(c2ccc(O)c(O)c2)C1O (single isomer, unassigned; (+)) [(+)-Taxifolin] | 99.5 | 83.9 | 105 (inactive) | 102 (inactive)
O=[N+]([O-])c1ccc([O-])c(OS(=O)(=O)[O-])c1.[K+].[K+] [dipotassium 5-nitro-2-oxidophenyl sulfate] | 99.5 | 108 | 90.9 (inactive) | 100 (inactive)
Cc1cc(F)c(Nc2ncnc3cc(OCc4ccccc4)ccc23)cc1O.Cl | 91.6 | 105 | 94.5 (inactive) | 138 (inactive)
COc1ccccc1OCC(O)CN1CCN(CC(=O)Nc2c(C)cccc2C)CC1.Cl.Cl (stereo not given) [Ranolazine dihydrochloride] | 104 | 107 | 97.9 (inactive) | 99.9 (inactive)
COC(=O)Nc1nc2ccc(S(=O)c3ccccc3)cc2[nH]1 (stereo not given) [Oxfendazole] | 100 | 68.2 | 108 (inactive) | 124 (inactive)
N#Cc1c(-c2ccccc2)cc(-c2cc(Br)ccc2O)[nH]c1=O [PIM1 Kinase Inhibitor II] | 103 | 105 | 93.5 (inactive) | 114 (inactive)
CCCCCCCCCCCCCCCCCCOCC(COP(=O)([O-])OCC[N+](C)(C)C)OC(C)=O (stereo not given) | 98.8 | 115 | 92.5 (inactive) | 103 (inactive)
CC1CS(=O)(=O)CCN1/N=C/c1ccc([N+](=O)[O-])o1 (stereo not given) | 96.4 | 102 | 98.5 (inactive) | 95.5 (inactive)
COc1cc(/C=C/C(=O)O)ccc1O [Ferulic acid] | 102 | 97.3 | 101 (inactive) | 92.2 (inactive)
O=C(O)C=Cc1c[nH]c2ccccc12 [3-Beta-Indoleacrylic acid] | 97.9 | 101 | 94.8 (inactive) | 95.1 (inactive)
CCCCCC=CCC=CCCCCCCCCCCCC(=O)O [13(Z),16(Z)-Docosadienoic acid] | 100 | 109 | 104 (inactive) | 89.9 (inactive)
CC(=O)NCC1CN(c2ccc(N3CCOCC3)c(F)c2)C(=O)O1 (stereo not given) [Linezolid] | 104 | 99.7 | 93.4 (inactive) | 110 (inactive)
Cl.NC(CO)C(=O)NNCc1ccc(O)c(O)c1O (stereo not given) [Benserazide hydrochloride] | 91.1 | 95.6 | 98.3 (inactive) | 96.3 (inactive)
O=c1[nH]c(=O)n([C@H]2C[C@H](O)[C@@H](CO)O2)cc1/C=C/Br [(E)-5-(2-Bromovinyl)-2'-deoxyuridine] | 104 | 100 | 97.3 (inactive) | 87.7 (inactive)
CC[N+](CC)(CC)CCOc1cccc(OCC[N+](CC)(CC)CC)c1OCC[N+](CC)(CC)CC [Gallamine] | 101 | 107 | 93.8 (inactive) | 104 (inactive)
CCCCCCCCCCCCCCCC(=O)OC(CC(=O)O)C[N+](C)(C)C.[Cl-] (racemic) [Palmitoyl-DL-Carnitine chloride] | 94.9 | 101 | 104 (inactive) | 110 (inactive)
CC(COc1ccccc1)N(CCCl)Cc1ccccc1.Cl (stereo not given) [Phenoxybenzamine.HCl] | 106 | 103 | 97.7 (inactive) | 102 (inactive)
CC(C)(O)CCC(O)C(C)(O)C1CCC2(O)C3=CC(=O)C4CC(O)C(O)CC4(C)C3CCC12C (stereo not given) | 102 | 97 | 102 (inactive) | 94.8 (inactive)
CN1C(C(=O)Nc2ccccn2)=C(O)c2sccc2S1(=O)=O [Tenoxicam] | 100 | 87.8 | 95 (inactive) | 93.3 (inactive)
CCN(CC)CCOCCOC(=O)C1(c2ccccc2)CCCC1.O=C(O)CC(O)(CC(=O)O)C(=O)O [Carbetapentane citrate] | 86.4 | 89 | 107 (inactive) | 97.4 (inactive)
O=C(CCc1ccc(O)cc1)c1c(O)cc(O)cc1OC1OC(CO)C(O)C(O)C1O (stereo not given) [Phlorizine] | 101 | 99.3 | 102 (inactive) | 97.1 (inactive)
O=c1ncnc2[nH][nH]cc1-2 [Allopurinol] | 103 | 109 | 97.1 (inactive) | 88.4 (inactive)
Cc1ccc(OCCSc2ncccn2)c(Br)c1 [2-{[2-(2-bromo-4-methylphenoxy)ethyl]sulfanyl}pyrimidine] | 100 | 105 | 94 (inactive) | 107 (inactive)
CN1CCN(C2Cc3ccccc3Sc3ccc(Cl)cc32)CC1.O=C(O)C=CC(=O)O (stereo not given) | 82 | 104 | 105 (inactive) | 145 (active)
CCCCCC(O)CC(=O)CCc1ccc(O)c(OC)c1 (stereo not given) [Gingerol] | 99.3 | 97.2 | 92.9 (inactive) | 85.8 (inactive)
